A selection: hits, their analogues and other compounds. The true share with any hit is near 27%.
Cav3 T inh: blocks human Cav3.2 T-type calcium channel | Cav3.2-expressing cells, Fluo-4 calcium fluorescence FDSS; stronger effect = lower value | B-score at 10 µM | 100,000 compounds, 4% hits | AID 449739;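 active = single-dose well whose peak fluorescence ratio is a statistical outlier from its plate by either plate-standardised score or position-corrected B-score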
CYP2C19 inh: inhibitors of human CYP2C19; CYP2C19 Supersomes, luciferin-H EGE luminescence, 30 min; inhibition, % at 5 µM; 96,000 compounds, 21% hits;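 active = CYP2C19 inhibition above a set limit at 5 µM in the primary screen, cut at about 50% in these data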;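 note: plate controls were negative control wells for no effect and 2.5 mM tranylcypromine positive control for full effect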
CYP2C9 activ: increases human cytochrome P450 2C9 activity; P11712; recombinant CYP2C9, luciferin-H conversion, luminescence; stronger effect = higher value; factor 1 = untreated enzyme, 0 = blocked; activation factor at 5 µM; 96,000 compounds, 1.4% hits;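 active = activation factor of 2 or more for CYP2C9 at a 5 µM dose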;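 note: 0 = sulfaphenazole-blocked wells and 1 = vehicle-only wells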
Target sequence (P11712 whole entry, looked up): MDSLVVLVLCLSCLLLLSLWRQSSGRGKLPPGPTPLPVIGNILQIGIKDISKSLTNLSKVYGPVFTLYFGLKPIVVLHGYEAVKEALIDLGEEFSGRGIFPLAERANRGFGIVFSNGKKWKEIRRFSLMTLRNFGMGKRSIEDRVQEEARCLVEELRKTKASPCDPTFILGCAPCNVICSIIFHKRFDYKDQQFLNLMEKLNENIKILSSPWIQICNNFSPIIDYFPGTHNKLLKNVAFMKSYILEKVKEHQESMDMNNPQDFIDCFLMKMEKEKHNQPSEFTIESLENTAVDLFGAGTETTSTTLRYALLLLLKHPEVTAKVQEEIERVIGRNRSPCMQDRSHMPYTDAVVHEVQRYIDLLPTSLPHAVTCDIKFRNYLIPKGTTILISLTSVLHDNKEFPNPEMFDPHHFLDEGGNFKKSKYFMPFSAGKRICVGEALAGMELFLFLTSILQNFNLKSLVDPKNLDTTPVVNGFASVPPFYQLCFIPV
CYP2C19 act: increases human CYP2C19 enzyme activity | activation factor at 5 µM | 96,000 tested, under 10 active | P33261 | recombinant CYP2C19, luciferin-H EGE luminescence; stronger effect = higher value; 0 = fully inhibited enzyme, 1 = untreated enzyme;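 active = activation factor of at least 2 at 5 µM in the primary screen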;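 note: 0 = wells with 2.5 mM tranylcypromine and 1 = vehicle-only wells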
CYP2C9 inh: blocks human cytochrome P450 2C9; CYP2C9 Supersomes, luciferin-H conversion, luminescence; inhibition, % at 5 µM; P11712; 96,000 compounds, 20% hits;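 active = blocking of liver enzyme CYP2C9 beyond about 50% at 5 µM, limit read from the data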
Active calls of the source: *.

CC(C)n1c(CNC(=O)c2ccccc2)nc2ccccc21 was read as Cav3 T inh -0.239, CYP2C19 inh 86.0*, CYP2C9 activ 1, CYP2C19 act 0.1 and CYP2C9 inh 2.2.
For Cc1ccc(C)c(S(=O)(=O)N2CCN(C(=O)Cn3c(C(F)(F)F)nc4ccccc43)CC2)c1 the results were Cav3 T inh -0.00529, CYP2C19 inh -3.3, CYP2C9 activ 0.7, CYP2C19 act 1 and CYP2C9 inh 35.0.
CCOc1ccc(NC(=O)CCNS(=O)(=O)c2cccs2)cc1 was read as Cav3 T inh 0.599, CYP2C19 inh 65.7*, CYP2C9 activ 1.5, CYP2C19 act 0.3 and CYP2C9 inh -46.1.
Screening NC(=O)CC(NC(=O)Cc1ccc(Br)cc1)c1ccc(NCCc2ccccc2F)c([N+](=O)[O-])c1 (stereo unspecified) returned Cav3 T inh 0.696.
For Cc1ccc2cccc(SCC(=O)NCc3ccco3)c2n1 the results were CYP2C19 inh 81.8*, CYP2C9 activ 1.5, CYP2C19 act 0.2 and CYP2C9 inh -50.9.
O=S(=O)(/N=C(/Nc1ccccc1F)c1ccccc1)c1ccccc1 was read as Cav3 T inh 0.462, CYP2C19 inh 62.8*, CYP2C9 activ 0.6, CYP2C19 act 0.4 and CYP2C9 inh 41.2.
`O=C(Nc1cccc(Cl)c1)N(CCN1CCOCC1)Cc1cccc(Cl)c1` gave Cav3 T inh -1.35, CYP2C19 inh 84.6*, CYP2C9 activ 0.1, CYP2C19 act 0.2 and CYP2C9 inh 94.3*.
Screening CC(C)Cn1c(CN2CCCCC2C)nc2c1c(=O)n(C)c(=O)n2C (stereo unspecified) returned Cav3 T inh -0.166, CYP2C19 inh 7.6, CYP2C9 activ 0.9, CYP2C19 act 0.9 and CYP2C9 inh 12.0.
Screening CN(C)c1nc2c(c(=O)[nH]c(=O)n2C)n1Cc1ccccc1Br returned Cav3 T inh 0.652, CYP2C19 inh 44.1, CYP2C9 activ 0.8, CYP2C19 act 0.6 and CYP2C9 inh 19.9.
COc1cccc(-c2nnc(NC(=O)c3ccc(S(=O)(=O)N4CCOCC4)cc3)o2)c1 was read as Cav3 T inh -1.41, CYP2C19 inh -2.1, CYP2C9 activ 0.9, CYP2C19 act 1 and CYP2C9 inh 7.2.
`O=C(CCN1CCCCCC1)Nc1cccc(Cl)c1` gave Cav3 T inh 1.23, CYP2C19 inh 6.5, CYP2C9 activ 1.1, CYP2C19 act 0.9 and CYP2C9 inh -9.3.
Cc1cccc(-c2cc3nc(C)cc(NCCCn4ccnc4)n3n2)c1 was read as Cav3 T inh 0.951, CYP2C19 inh 93.0*, CYP2C9 activ 0, CYP2C19 act 0.1 and CYP2C9 inh 95.6*.
`Cc1c(C(=O)O)nn(-c2ccccc2)c(=O)c1C#N` gave Cav3 T inh 0.893, CYP2C19 inh -8.1, CYP2C9 activ 1.1, CYP2C19 act 1.1 and CYP2C9 inh -13.9.
For Clc1ccc(SCCn2cncn2)cc1 the results were Cav3 T inh -0.00505, CYP2C19 inh 34.7, CYP2C9 activ 0.7, CYP2C19 act 0.7 and CYP2C9 inh 31.1.
For CCCC(=O)Nc1nc(C)c(-c2csc(Nc3ccccc3OC)n2)s1 the results were Cav3 T inh 0.162, CYP2C19 inh 32.4, CYP2C9 activ 0.3, CYP2C19 act 0.7 and CYP2C9 inh 66.3*.
For COc1ccccc1CN1C(=O)C2CC=CCC2C1=O (stereo unspecified) the results were Cav3 T inh -0.0386, CYP2C19 inh 30.4, CYP2C9 activ 1.2, CYP2C19 act 0.7 and CYP2C9 inh -17.4.
`CCn1c(=O)c(C2=NS(=O)(=O)c3ccccc3N2)c(O)c2ccccc21` gave CYP2C19 inh -19.3, CYP2C9 activ 0.4, CYP2C19 act 1.2 and CYP2C9 inh 60.6*.
Screening CC(=O)C1=C(C)NC(C)=C(C(C)=O)C1c1cccs1 returned CYP2C19 inh 93.7*, CYP2C9 activ 0.4, CYP2C19 act 0.1 and CYP2C9 inh 61.6*.
Screening N#CCCN/N=C(/Cc1nc2ccccc2[nH]1)c1ccc(Cl)cc1 returned Cav3 T inh -3.24, CYP2C19 inh 97.9*, CYP2C9 activ 0.2, CYP2C19 act 0 and CYP2C9 inh 75.1*.
O=C(O)CCc1ccc(-c2ccc(Br)cc2)o1 was read as Cav3 T inh -0.06, CYP2C19 inh -3.8, CYP2C9 activ 0.8, CYP2C19 act 1 and CYP2C9 inh 15.4.
CCn1c2ccccc2c2cc(/C=N/NC(=O)c3ccccc3)ccc21 was read as Cav3 T inh -3.85, CYP2C19 inh 73.2*, CYP2C9 activ 0.9, CYP2C19 act 0.3 and CYP2C9 inh 8.2.
`COc1cc(-c2c(C#N)c(N)nc3c2CCCC3)cc(OC)c1OC` gave Cav3 T inh -0.713.
CC(C)(C)OC(=O)N1CCCC1C(=O)NC(Cc1ccccc1)C(=O)O (stereo unspecified) was read as Cav3 T inh 0.32, CYP2C19 inh -20.5, CYP2C9 activ 1.3, CYP2C19 act 1.2 and CYP2C9 inh -29.7.
Screening CC(NC(=O)Nc1ccccc1O)(C(F)(F)F)C(F)(F)F returned Cav3 T inh -1.58, CYP2C19 inh 27.4, CYP2C9 activ 1, CYP2C19 act 0.7 and CYP2C9 inh -4.3.
Cc1ccccc1C(=O)Oc1cccc(Nc2ncnc3ccccc23)c1 was read as Cav3 T inh -4.84*.
`CCCCC(=O)Nc1sc2c(c1C(=O)OCC)CCC(C=O)=C2Cl` gave Cav3 T inh -0.0206, CYP2C19 inh 2.4, CYP2C9 activ 0.9, CYP2C19 act 1 and CYP2C9 inh 10.4.
Screening CC(=O)c1cccc(OCCN2C(=O)NC(C)(C)C2=O)c1 returned Cav3 T inh 0.923, CYP2C19 inh 34.3, CYP2C9 activ 0.5, CYP2C19 act 0.7 and CYP2C9 inh 50.2*.
For CCCOc1ccc(C(=O)N2CCN(c3ccc(N)cc3Cl)CC2)cc1 the results were Cav3 T inh -0.037, CYP2C19 inh 84.3*, CYP2C9 activ 0.2, CYP2C19 act 0.2 and CYP2C9 inh 80.4*.
`O=C(CN1C(=O)NC2(CCCCCC2)C1=O)Nc1ccc(S(=O)(=O)N2CCOCC2)cc1` gave Cav3 T inh 0.0567, CYP2C19 inh -5.2, CYP2C9 activ 0.8, CYP2C19 act 1.1 and CYP2C9 inh 15.7.
CC(C)CNc1oc(-c2ccc(F)cc2)nc1C#N was read as Cav3 T inh -3.55, CYP2C19 inh 16.3, CYP2C9 activ 0.6, CYP2C19 act 0.8 and CYP2C9 inh 40.4.
CCC1(CC)NC(=O)N(CC(=O)Nc2sc3c(c2C(N)=O)CCC3)C1=O was read as Cav3 T inh 0.537, CYP2C19 inh 38.9, CYP2C9 activ 0.3, CYP2C19 act 0.6 and CYP2C9 inh 74.2*.
`Cc1ccc(NC(=O)CSc2nc3c(c(=O)[nH]2)CCC3)cc1C` gave Cav3 T inh 0.464, CYP2C19 inh 18.7, CYP2C9 activ 0.5, CYP2C19 act 0.8 and CYP2C9 inh 51.3*.
Screening CCn1cc(S(=O)(=O)CC(=O)Nc2cc(C)ccc2C)c2ccccc21 returned Cav3 T inh -0.281, CYP2C19 inh 95.5*, CYP2C9 activ 1.8, CYP2C19 act 0 and CYP2C9 inh -79.8.

Screens: PubChem BioAssay, several laboratories
